Data on six molecules can be found in PubChem BioAssay (EPA / NIEHS).

Holding throughout (conditions): mRNA level, 48 h; actives raise or lower the signal
Read-out in test [1]: growth arrest and DNA damage 45 (GADD45A), GADD45A (gene 1647)
The test can be described thus: LTEA_HepaRG_GADD45A: Life Technologies and Expression Analysis (LTEA) Assay for growth arrest and DNA damage 45 (GADD45A) using HepaRG (AID 2283458). An outline of the steps:
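Eight-point concentration-response in HepaRG cells: 48 h chemical exposure, 0.5% DMSO vehicle, top dose 100 uM. Normalized qRT-PCR mRNA readout with bidirectional fitting relative to DMSO.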

Read-out in test [2]: Forkhead box O3 (FOXO3), FOXO3 (gene 2309)
The experiment in a line: LTEA_HepaRG_FOXO3: Life Technologies and Expression Analysis (LTEA) Assay for Forkhead box O3 (FOXO3) using HepaRG (AID 2283459). The essentials: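 qRT-PCR readout of FOXO3 transcript, normalized to three housekeeping genes (ACTB, GAPDH, POLR2A); gain or loss fitted against 0.5% DMSO vehicle. HepaRG cells, 48 h chemical exposure, 8-point half-log series, top 100 uM.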

Read-out in test [3]: ABC Transporter (ABCB1), ABCB1 (gene 5243)
The test can be described thus: LTEA_HepaRG_ABCB1: Life Technologies and Expression Analysis (LTEA) Assay for ABC Transporter (ABCB1) using HepaRG (AID 2283460). An outline of the steps:
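HepaRG, 48 h exposure, 8-pt half-log series from 100 uM, 0.5% DMSO vehicle, duplicates. Readout: ABCB1 transcript by Fluidigm TaqMan qRT-PCR, housekeeping-normalized; bidirectional curve fit vs DMSO baseline.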

Read-out in test [4]: growth arrest and DNA damage 45 (GADD45B), GADD45B (gene 4616)
The experiment in a line: LTEA_HepaRG_GADD45B: Life Technologies and Expression Analysis (LTEA) Assay for growth arrest and DNA damage 45 (GADD45B) using HepaRG (AID 2283461). An outline of the steps: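 HepaRG, ~100,000 cells/well, 48 h plating; serum-free induction medium; cpd 100 uM top, half-log x8, 0.5% DMSO, duplicate, 48 h; lysis in RLT, RNA isolation, qRT-PCR; norm ACTB/GAPDH/POLR2A; bidirectional fit vs DMSO.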

Read-out in test [5]: ABC Transporter (ABCC3), ABCC3 (gene 8714)
The experiment in a line: LTEA_HepaRG_ABCC3: Life Technologies and Expression Analysis (LTEA) Assay for ABC Transporter (ABCC3) using HepaRG (AID 2283462). An outline of the steps:
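Human HepaRG, 48 h dosing, 8-pt half-log series from 100 uM, 0.5% DMSO vehicle, duplicates. ABCC3 mRNA by TaqMan qRT-PCR, housekeeping-normalized; bidirectional curve fit vs DMSO.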

Read-out in test [6]: ABC Transporter (ABCB11), ABCB11 (gene 8647)
The test can be described thus: LTEA_HepaRG_ABCB11: Life Technologies and Expression Analysis (LTEA) Assay for ABC Transporter (ABCB11) using HepaRG (AID 2283463). An outline of the steps: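 HepaRG, 48 h exposure, 8-pt half-log CRC top 100 uM, 0.5% DMSO vehicle, duplicates. Readout: TaqMan qRT-PCR of ABCB11 mRNA, housekeeping-normalized (ACTB/GAPDH/POLR2A). Bidirectional fit vs DMSO baseline.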

Read-out in test [7]: ABC Transporter (ABCC2), ABCC2 (gene 1244)
The experiment in a line: LTEA_HepaRG_ABCC2: Life Technologies and Expression Analysis (LTEA) Assay for ABC Transporter (ABCC2) using HepaRG (AID 2283464). The essentials: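 HepaRG, 48 h post-plating; serum-free induction medium; cpd 8-pt, 100 uM top, half-log, 0.5% DMSO, duplicate, 48 h. Readout: ABCC2 mRNA by qRT-PCR, norm. ACTB/GAPDH/POLR2A. Bidirectional fit vs DMSO baseline.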

Read-out in test [8]: ATP-citrate lyase (ACLY), ACLY (gene 47)
The experiment in a line: LTEA_HepaRG_ACLY: Life Technologies and Expression Analysis (LTEA) Assay for ATP-citrate lyase (ACLY) using HepaRG (AID 2283466). The essentials:
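qRT-PCR readout of ACLY transcript after 48 h chemical treatment of HepaRG cells; expression normalized to three housekeeping genes. Eight-point half-log series, highest 100 uM, 0.5% DMSO vehicle. Gain or loss fitted against DMSO baseline.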

Read-out in test [9]: Peroxisomal acyl-coenzyme A oxidase 1 (ACOX1) gene, ACOX1 (gene 51)
The test can be described thus: LTEA_HepaRG_ACOX1: Life Technologies and Expression Analysis (LTEA) Assay for Peroxisomal acyl-coenzyme A oxidase 1 (ACOX1) gene using HepaRG (AID 2283467). The essentials:
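HepaRG, 48 h chemical exposure, 8-pt half-log series from 100 uM top, 0.5% DMSO vehicle, duplicates. Readout: ACOX1 mRNA by Fluidigm qRT-PCR, housekeeping-normalized; bidirectional fit vs DMSO baseline.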

Read-out in test [10]: Alkaline Phosphatase, Placental (ALPP) gene, ALPP (gene 250)
The experiment in a line: LTEA_HepaRG_ALPP: Life Technologies and Expression Analysis (LTEA) Assay for Alkaline Phosphatase, Placental (ALPP) gene using HepaRG (AID 2283468).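 For AC50: differentiated human HepaRG liver cells in serum-free induction medium.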 An outline of the steps: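 HepaRG, 48 h plating then 48 h dosing, serum-free induction medium, 0.5% DMSO. 8 conc, half-log, max 100 uM, duplicates. Endpoint: ALPP transcript by qRT-PCR, housekeeping-normalized; gain or loss fitted vs DMSO.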

Read-out in test [11]: Bcl-2 (BAD) gene, BAD (gene 572)
The test can be described thus: LTEA_HepaRG_BAD: Life Technologies and Expression Analysis (LTEA) Assay for Bcl-2 (BAD) gene using HepaRG (AID 2283469). The essentials: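 HepaRG, 48 h exposure, 8-pt half-log curve from 100 uM in 0.5% DMSO, duplicates. Readout: TaqMan qRT-PCR for BAD mRNA, housekeeping-normalised (ACTB/GAPDH/POLR2A); gain or loss fitted against DMSO baseline.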

Read-out in test [12]: Bcl-2 (BAX) gene, BAX (gene 581)
The experiment in a line: LTEA_HepaRG_BAX: Life Technologies and Expression Analysis (LTEA) Assay for Bcl-2 (BAX) gene using HepaRG (AID 2283470). The essentials:
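Human HepaRG cells treated in duplicate for 48 h across eight concentrations (max 100 uM, 0.5% DMSO); BAX expression measured by qRT-PCR.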

Read-out in test [13]: adenosine kinase (ADK) gene, ADK (gene 132)
The test can be described thus: LTEA_HepaRG_ADK: Life Technologies and Expression Analysis (LTEA) Assay for adenosine kinase (ADK) gene using HepaRG (AID 2283471). The essentials:
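ADK expression quantified by qRT-PCR, normalised to three housekeeping genes, after 48 h exposure of HepaRG cells to eight concentrations (top 100 uM, half-log steps, duplicate, 0.5% DMSO). Up- or down-regulation fitted relative to vehicle.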

Read-out in test [14]: Alpha-fetoprotein (AFP) gene, AFP (gene 174)
The experiment in a line: LTEA_HepaRG_AFP: Life Technologies and Expression Analysis (LTEA) Assay for Alpha-fetoprotein (AFP) gene using HepaRG (AID 2283472). The essentials:
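Measures AFP mRNA change in HepaRG after 48 h chemical exposure (8 half-log concentrations, highest 100 uM, 0.5% DMSO). Fold change relative to DMSO, fitted in both directions.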

Read-out in a further test: BCL2L11 (gene 10018)
The test can be described thus: LTEA_HepaRG_BCL2L11: Life Technologies and Expression Analysis (LTEA) Assay for Bcl-2 (BCL2L11) gene using HepaRG (AID 2283473). The essentials: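 Read-out is BCL2L11 transcript level by qRT-PCR, normalized to three housekeeping genes and fitted bidirectionally against 0.5% DMSO vehicle. HepaRG cells received chemicals for 48 h in serum-free induction medium, 100 uM down in half-log dilutions.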

Read-out in test [15]: Apolipoprotein A-V (APOA5) gene, APOA5 (gene 116519)
The experiment in a line: LTEA_HepaRG_APOA5: Life Technologies and Expression Analysis (LTEA) Assay for Apolipoprotein A-V (APOA5) gene using HepaRG (AID 2283474). An outline of the steps: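 Readout is APOA5 transcript level by qRT-PCR on Fluidigm dynamic arrays, normalized to three housekeeping genes. HepaRG cultures received chemicals for 48 h at up to 100 uM (half-log steps, 0.5% DMSO), with gain or loss scored relative to DMSO.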

Read-out in test [16]: Apoptosis regulator Bcl-2 (Homo sapiens) (UniProt P10415)
The experiment in a line: LTEA_HepaRG_BCL2: Life Technologies and Expression Analysis (LTEA) Assay for Bcl-2 gene using HepaRG (AID 2283475). The essentials: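 Each chemical was tested in duplicate on HepaRG cultures held in serum-free induction medium for 48 h, highest concentration 100 uM with half-log dilutions. Transcript levels came from multiplexed qRT-PCR, normalised to housekeeping genes; activity was scored in either direction relative to DMSO.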

Read-out in test [17]: Bcl-2 (BID) gene, BID (gene 637)
The test can be described thus: LTEA_HepaRG_BID: Life Technologies and Expression Analysis (LTEA) Assay for Bcl-2 (BID) gene using HepaRG (AID 2283476). An outline of the steps: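 Assay used HepaRG hepatic cells treated 48 h in serum-free medium with half-log dilutions from 100 uM. Endpoint: BID mRNA, qRT-PCR, normalized to ACTB/GAPDH/POLR2A.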

Read-out in a further test: Caspase-3 (Homo sapiens) (UniProt P42574)
The test can be described thus: LTEA_HepaRG_CASP3: Life Technologies and Expression Analysis (LTEA) Assay for cysteine-aspartic acid protease (CASP3) using HepaRG (AID 2283477). An outline of the steps: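 Read-out is CASP3 mRNA level by TaqMan qRT-PCR in human HepaRG cells after 48 h chemical exposure. Eight half-log concentrations topping at 100 uM were tested in 0.5% DMSO; gain or loss was fitted relative to DMSO.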

The source made the active and inactive calls. Rule for the calls: active = hit-call score of the fitted dose curve at least 0.9, where 1 is the maximum; inactive = score below 0.9.

The AC50 is the concentration giving half of the maximal activity seen.

Sequence of Apoptosis regulator Bcl-2 (Homo sapiens) (P10415 whole entry, looked up): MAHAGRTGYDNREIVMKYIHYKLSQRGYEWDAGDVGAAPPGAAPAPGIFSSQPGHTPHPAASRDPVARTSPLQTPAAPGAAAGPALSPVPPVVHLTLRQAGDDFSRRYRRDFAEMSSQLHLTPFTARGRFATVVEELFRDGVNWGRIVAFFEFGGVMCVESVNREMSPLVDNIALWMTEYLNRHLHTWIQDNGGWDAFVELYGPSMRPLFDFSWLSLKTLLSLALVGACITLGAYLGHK
Sequence of Caspase-3 (Homo sapiens) (P42574 whole entry, looked up): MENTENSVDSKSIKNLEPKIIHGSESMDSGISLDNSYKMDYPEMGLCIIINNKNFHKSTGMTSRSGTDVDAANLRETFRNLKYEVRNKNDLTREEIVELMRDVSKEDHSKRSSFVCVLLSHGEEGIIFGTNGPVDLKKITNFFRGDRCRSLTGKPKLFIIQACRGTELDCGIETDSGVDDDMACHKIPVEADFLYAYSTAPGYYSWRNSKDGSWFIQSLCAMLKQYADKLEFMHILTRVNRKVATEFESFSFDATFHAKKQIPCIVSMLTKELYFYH

As for `O=C(O)c1cccc(C[C@@H]2COc3ccc(OCc4nc5cc(F)ccc5s4)cc3[C@@H]2O)c1`, the molecule was classed as inactive in test [1], in test [2], in test [3], in test [4], in [7] and in test [8]. The molecule was classed as inactive (in [9]; in [11]; in test [12]; in [13]; with BCL2L11 (gene 10018); in test [16]). In addition, the result (in [17]; with Caspase-3 (Homo sapiens)) was inactive. Also, the AC50 in test [5] is 79.3 µM (active); in [6], 79.3 µM (active); in test [10], 80 µM (active); in test [14], 68.7 µM (active); in test [15] it was 81.1 µM (active).

With `C[C@]12C=CC(=O)C=C1CC[C@H]1[C@@H]3C[C@@H](O)[C@](O)(C(=O)CO)[C@@]3(C)C[C@H](O)[C@@]12F`, the molecule was classed as inactive in test [1], in [2], in test [3], in test [4], in [5] and in test [6]. The result in [7], in test [9], in test [10], in [11], in test [12] and in [14] was inactive. Also, the call (with BCL2L11 (gene 10018); in test [15]; in [16]; in [17]) was inactive.

Take `O=S(=O)(O)c1ccc(N=Nc2c(O)ccc3cc(S(=O)(=O)O)ccc23)cc1`: the call in [1], in [2], in test [3], in test [4], in [5] and in test [6] was inactive. The result in [7], in test [9], in test [10], in [11], in [12] and in test [13] was inactive. The molecule was called inactive (in [14]; with BCL2L11 (gene 10018); in test [15]; in test [16]; in test [17]).

As to `CCCCOC(=O)c1ccccc1`, the result in [1], in test [2], in test [3], in [4], in [5] and in test [6] was inactive. The call in test [7], in test [9], in test [10], in test [11], in test [12] and in [13] was inactive. In addition, the call (in test [14]; with BCL2L11 (gene 10018); in test [15]; in test [16]; in test [17]; in the test with Caspase-3 (Homo sapiens)) was inactive.

With `NNC(=O)c1ccncc1`, the molecule was called inactive in test [1], in test [2], in test [3], in test [4], in test [5] and in [6]. For the same molecule, the molecule was classed as inactive in test [7], in test [9], in test [10], in test [11], in test [12] and in test [13]. Besides, the molecule was classed as inactive (in test [14]; in the test with BCL2L11 (gene 10018); in [15]; in test [16]; in test [17]).

Regarding `NC(=O)N1c2ccccc2C=Cc2ccccc21`, the molecule was classed as inactive in test [1], in test [2], in test [3], in test [4], in test [5] and in test [6]. Also, the call in test [9], in test [10], in test [11], in test [12], in test [13] and in test [14] was inactive. The molecule was called inactive (with BCL2L11 (gene 10018); in test [15]; in test [16]; in [17]). Further, in [7], the half-maximal activity concentration (AC50) was 37.8 µM (active).
